Laboratory results: ChEMBL document CHEMBL3433997, “St. Jude Leishmania screening dataset” (2016)

How the values were obtained:
Type in all cases: functional
[1] = target: Solute carrier family 2, facilitated glucose transporter member 1 (Homo sapiens) (UniProt P11166); assay: ST_JUDE_LEISH: Cytotoxicity at 2uM final concentration against transgenic Leishmania Mexicana promastigotes LmGLUT1 that are glucose transport deficient and complemented with the human glucose transporter GLUT1. Activity is measured by DNA content using SYBR green in vitro
[2] = target: Hexose transporter 1 (Plasmodium falciparum) (UniProt O97467); assay: ST_JUDE_LEISH: Cytotoxicity at 2uM final concentration against transgenic Leishmania Mexicana promastigotes LmPfHT that are glucose transport deficient and complemented with the Plasmodium falciparum hexose transporter. Activity is measured by DNA content using SYBR green in vitro
[3] = target: Glucose transporter (Leishmania mexicana) (UniProt O61059); assay: ST_JUDE_LEISH: Cytotoxicity at 2uM final concentration against transgenic Leishmania Mexicana promastigotes LmGT2 that are glucose transport deficient and complemented with the L. Mexicana glucose transporter 2. Activity is measured by DNA content using SYBR green in vitro

Sequence of Solute carrier family 2, facilitated glucose transporter member 1 (Homo sapiens) (P11166 whole entry): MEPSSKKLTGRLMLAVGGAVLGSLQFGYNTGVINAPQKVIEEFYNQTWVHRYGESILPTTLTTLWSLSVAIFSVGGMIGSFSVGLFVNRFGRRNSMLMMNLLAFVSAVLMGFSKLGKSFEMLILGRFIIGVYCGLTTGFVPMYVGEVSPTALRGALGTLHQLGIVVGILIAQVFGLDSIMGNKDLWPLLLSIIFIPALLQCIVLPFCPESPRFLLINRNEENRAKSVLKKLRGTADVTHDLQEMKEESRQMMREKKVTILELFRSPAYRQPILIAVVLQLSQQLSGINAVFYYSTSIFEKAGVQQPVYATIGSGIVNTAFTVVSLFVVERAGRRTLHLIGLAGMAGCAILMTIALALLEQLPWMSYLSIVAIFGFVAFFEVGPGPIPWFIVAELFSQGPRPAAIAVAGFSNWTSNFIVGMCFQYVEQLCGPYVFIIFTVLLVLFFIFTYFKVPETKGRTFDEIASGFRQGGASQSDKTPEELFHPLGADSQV

Row | SMILES | inhibition [1] [%] | inhibition [2] [%] | inhibition [3] [%]
1 | COc1ccc(C2C(C(=O)Nc3ccc4c(c3)OCO4)c3cc(OC)c(OC)cc3C(=O)N2C)cc1 (centres undefined) | 2.12 | 1.73 | 0.53
2 | CC(C)C[C@H](NC(=O)c1ccc(OCCN2CCOCC2)cc1)C(=O)N[C@H](/C=N/NC(=O)c1ccccc1)CCc1ccccc1 | 3.15 | 5.83 | 2.03
3 | O=C1COC2(CN1C1CCN(Cc3ccc(O)c(Cl)c3)C1)c1ccccc1-c1ccccc12 (centres undefined) | 9.11 | 7.57 | 5.67
4 | O=C(NCCCCCN1CCC(c2c[nH]c3ccccc23)CC1)Nc1cccc(C(F)(F)F)c1 | -1.78 | -2.05 | -2.66
5 | COC(=O)c1ccc2c(-c3nc4ccc(OC)cc4[nH]3)c[nH]c2c1 | 11.5 | 10.3 | 8.93
6 | CS(=O)(=O)CCNCc1cccc(-c2ccc3c(Nc4cc(O)c(Cl)cc4F)ccnc3c2)c1 | 6.47 | 4.71 | 2.65
7 | CC(C)(C)c1cc(C(=O)Nc2ccc(C(=N)N)cc2)c(O)c(C(C)(C)C)c1 | -0.84 | 3.05 | 1.59
8 | O=C(N[C@@H](Cc1ccccc1)[C@H](O)CNC1CCOCC1)c1cc(C2CCCC2)cc(N2CCCCS2(=O)=O)c1 | 3.67 | 3.81 | 4.01
9 | Cc1c(CN2CCCCC2)cccc1OCCCNc1nc(NCCc2ccc(O)cc2)nc(N2CCNCC2)n1 | 5.55 | 2.95 | 5.43
10 | CN(C)CCn1c(=N)n(CC(O)c2ccc(Cl)c(Cl)c2)c2ccccc21 (centres undefined) | 6.31 | 4.53 | 5.49
11 | CS(=O)(=O)c1ccc(-c2cnc(N)c(-c3cccc(O)c3)c2)cc1 | 6.6 | 6.49 | 6.07
12 | COc1ccc(S(=O)(=O)N2CCCC(C)C2)cc1N1CCN(C(=O)c2ccc([N+](=O)[O-])o2)CC1 (centres undefined) | 1.83 | 0.28 | 0.09
13 | OC(CNCc1ccco1)Cn1c2ccc(Br)cc2c2cc(Br)ccc21 (centres undefined) | 5.15 | 3.41 | 2.56
14 | Cc1cc(NC(=O)Nc2ccc3ncccc3c2)c2ccccc2n1 | 4.47 | 3.97 | 1.94
15 | O=C(NC1CC1)c1ccc(N2CCC(c3ccccc3)CC2)nc1 | 5.99 | 5.01 | 3.25
16 | Cc1cc(N(C)C)nc(Nc2ccc(NC(=O)c3ccc(Br)o3)cc2)n1 | 7.73 | 9.85 | 3.96
17 | CCCNCc1ccc(-c2ccc(CN(CCOC)C(=O)c3nn(-c4ccccc4)nc3C)cc2)nc1 | 4.16 | 1.87 | 1

Row | SMILES | inhibition [1] [%] | inhibition [2] [%] | inhibition [3] [%]
18 | Cc1cc(N(CCN2CCCCC2)CCN2CCCCC2)nc(Nc2ccc(Cl)cc2)n1 | 3.2 | 1.3 | 2.83
19 | Cc1nc(-c2ccc(-c3ccc(NC(=O)Nc4ccc(I)c(OCCN(C)C)c4)cc3)c(C)c2)no1 | 7 | 5.44 | 3.02
20 | Cc1ccccc1C1CCN(C2CCC(NC(=O)c3csc(-c4cccc(Cl)c4)n3)CC2)CC1 (centres undefined) | 9.21 | 12 | 8.46
21 | CCc1cc(Br)c(CNCCCNc2cc(=O)c3ccccc3[nH]2)s1 | 0.41 | -0.52 | -2.7
22 | CC(C)(C)NC(=O)c1ccc(Oc2ccc(OC(F)(F)F)cc2)c(NC(=O)C(C)(C)C)c1 | -3.08 | -1.32 | -2.26
23 | COc1ccc2nccc([C@@H](O)CN3CCC(NCCOc4cc(F)cc(F)c4)CC3)c2c1 | 9.84 | 19.3 | 4.32
24 | COC(=O)CC[C@H](NC(=O)[C@H](C)NC(=O)OC(C)(C)C)C(=O)OC | 4.67 | 0.48 | 0.89
25 | O=C(NCc1ccc(Cl)cc1)c1ccc(CN2CCCN(Cc3cccc(O)c3)CC2)cc1 | 0.86 | 0.62 | 2.04
26 | Cc1cc(=NN=Cc2ccccc2F)c2cc(F)ccc2[nH]1 | 1.79 | 3.14 | 0.82
27 | CNC(=O)c1cc(F)c(F)cc1Nc1nc(Nc2cccc(CS(C)(=O)=O)c2)ncc1Cl | 1.41 | 1.35 | 2.49
28 | CCOc1cc(Cc2cnc(N)nc2N)cc(OCC)c1OCC | 4.33 | 1.8 | 9.33
29 | O=C(c1ccccc1)N1COCC(CCN2CCC(N3CCCC3)CC2)(c2ccc(Cl)c(Cl)c2)C1 (centres undefined) | 2.71 | -0.49 | 2.59
30 | CN1CCN(CCCN(Cc2ccc(-c3ccc(CNCCc4ccccc4)cc3)cc2)C(=O)c2cccs2)CC1 | 2.36 | 1.19 | 3.32
31 | c1ccc(N2CCN(c3cc(-c4cccnc4)nc(-c4ccncc4)n3)CC2)nc1 | 2.7 | 1.5 | 0.92
32 | COc1ccc2nccc([C@@H](O)CN3CCC(NCCOc4ccccc4C(F)(F)F)CC3)c2c1 | 0.68 | 2.17 | 2.28
33 | Cc1noc(C)c1-c1cccc(CNCc2cccc(-c3ccc(-c4nc5cccc(C)c5[nH]4)cc3)c2)c1 | 1.89 | 1.4 | 0.96
